Bioassay records (PubChem)
A selection: hits, their analogues and other compounds. The true share with any hit is near 7.9%.
HCV inh: HCV inhibition; Huh7.5.1 HCVcc-Cre infection, luciferase reporter, 44 h; 3.4% of 340,000 active; Potency, µM (highest dose often 41.8 µM), actives largely listed as inhibitors; active means well fitted inhibition curve with a large enough effect; inconclusive means small, poorly fitted or top-dose-only effect, or another doubt; inactive means no such curve, though single readings can be large or run the other way
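Antiviral activity was scored by luciferase reporter output from cells infected with HCVcc-Cre (~0.5 moi) in presence of compound, 44 h infection period, cells seeded 1,000/well 4 h prior.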
LASV entry inh: blocks Lassa virus binding to or entry into cells; 1.2% of 300,000 active; Potency, µM (titrated, usually from 37.9 µM), usual class: inhibitors; Lassa virus pseudotype entry inhibition, cell reporter; calls by dose curve; tested in HEK293 cells; further: nearly all actives have a fitted effect of over 50% in size
MARV entry inh: Marburg virus entry inhibition | Marburg virus pseudotyped entry inhibition, cell reporter | Potency, µM (highest dose often 37.8 µM), usual class: inhibitors | 1.8% of 300,000 active | AID 540276; calls by dose curve; tested in HEK293 cells
FMDV inh: foot and mouth disease virus antiviral activity. FMDV antiviral cell-based qHTS. Potency, µM (series often up to 57.9 µM), most hits filed as inhibitors. 1.2% of 410,000 active. AID 1159524; calls by dose curve; tested in HEK293T cells; further: read-out not given here; nearly all actives have a fitted effect of over 45% in size
HCMV inh: blocks human cytomegalovirus replication; HFF cells, HCMV-luciferase reporter, 72 h; active compounds read low; activity change, negative = inhibition, % at 57.5 µM; 4.5% of 410,000 active; AID 1259415; in the data active means activity change below about -60%; inconclusive means no clear call, values can overlap the other calls; inactive means above about -39%
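HFF cells seeded 16 h at 37C, treated with compounds, infected with luciferase-reporter HCMV at MOI 1 PFU/cell; luciferase read at 72 h post infection, normalized to buffer-only and Salinomycin controls.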
Numbers stand for hits; n = inactive; u = inconclusive; x = no result given; ! = repeats disagree; [ ] = another dose, or the depositor's remark.

SMILES	HCV inh	LASV entry inh	MARV entry inh	FMDV inh	HCMV inh
CC(=O)N1CCc2c(sc(NC(=O)c3ccc([N+](=O)[O-])o3)c2C(N)=O)C1	x	x	x	n	-101
COc1ccc(C(=O)/C=C/C(=O)N(CC(=O)NCCC(C)C)Cc2cccs2)c(O)c1	11µM	u	21µM	3.5µM	-100
C/C(=N\O)c1oc2ccc3c(C)cc(=O)oc3c2c1C	n	n	n	n	-63.3
COc1ccc(-c2nn(-c3ccccc3)cc2C(=O)NCC(c2cccs2)N2CCOCC2)cc1 (stereo not given)	u	n	u	n	n
COC(=O)c1cc2sccc2n1Cc1nc(-c2ccc(Cl)cc2)oc1C	n	n	u	n	n
COc1ccc(-c2cc3nc(C)c(CCC(=O)N4CCN(c5cccc(Cl)c5)CC4)c(C)n3n2)c(OC)c1	x	n	n	n	n
COc1cc2c(cc1OC)C(c1ccccc1)N(C(=O)CCl)CC2 (stereo not given)	n	u	u	7.1µM	-99
COc1ccc(C(=O)NC(=S)NNC(=O)c2ccc(C)cc2)cc1	u	x	x	n	n
COc1ccc(-c2noc(-c3ccccc3-c3ccccc3)n2)cc1	u	n	n	n	n
c1ccc2c(NCCCN3CCOCC3)c3ccccc3nc2c1	x	x	x	x	-102
C/C(N)=C(/C#N)C(=O)CSc1cc(C)c2cc(C)cc(C)c2n1	10µM	n	n	n	n
C=CCOCCN1C(=O)C2C(c3ccccc3)C=CC(c3ccccc3)C2C1=O (stereo not given)	n	n	u	u	n
Cc1nc([N+](=O)[O-])c(C(=O)OCc2ccccc2Br)n1C	n	u	n	n	n
COc1cc2c(cc1OC)C(c1cc3ccccc3oc1=O)=NC(C)(C)C2	u	n	n	n	-98
O=C(CCn1c(=O)c2cccn2c2cccnc21)NCc1ccc(F)cc1	x	n	x	n	n
CCc1ccc(-c2nc(C(N)=O)c3[nH]c(=O)n(-c4ccccc4OC)c3n2)cc1	u	x	x	u	-98.3
Cc1cnc(C(=O)Nc2ccc(OC(F)(F)F)cc2)cn1	n	x	x	n	n
COc1ccc(Cc2nc(-c3ccc(-n4cccc4)cc3)no2)cc1OC	10µM	x	x	u	u
COc1cccc(CN(C)C(=O)CNC(=O)c2ccc(-c3ccccc3)cc2)c1OC	3.16µM	u	u	u	-71.4
O=C1C=CC(=O)N1c1ccccc1N1C(=O)C=CC1=O	u	11µM	u	u	n
CCN1C(=NCCCOC(C)C)N[C@@H](CCc2ccccc2)[C@H](C(=O)OC)[C@H]1C	x	x	n	x	x
Cc1cc(C)c2c(-n3cccc3)c(C(=O)NCCCN3CCCCC3C)sc2n1 (stereo not given)	x	n	n	n	n
CC(=O)Nc1ccc(S(=O)(=O)Nc2ccc3c(c2)CCC3)cc1	u	n	u	n	-60
Cc1cc2c(c(=O)n1Cc1ccccc1)[C@H]1O[C@](CCCCN3C(=O)c4ccccc4C3=O)(Cc3c1ccc1ccccc31)O2	x	x	n	x	x
CCOc1ccccc1N(C)C(=O)Cn1nc(Cc2ccncc2)c2ccccc2c1=O	x	n	u	n	n
SMILES	HCV inh	LASV entry inh	MARV entry inh	FMDV inh	HCMV inh
COc1ccc(N2CCN(C(c3ccccc3F)c3sc4nc(-c5ccco5)nn4c3O)CC2)cc1 (stereo not given)	x	n	x	n	n
Cc1ccccc1-n1ncc2c(SCC(=O)NC3CCCC3)ncnc21	4µM	x	u	u	-72
COc1ccc(CNC(=O)CCn2nc(C)c3c(C)n(-c4ccccc4)nc3c2=O)cc1OC	x	n	x	n	n
O=C(Nc1ccccc1)c1nc[nH]c1C(=O)N1CCN(c2ccccc2)CC1	n	x	x	n	u
NC(=O)C1CCN(c2nc(-c3ccc(F)cc3)cs2)CC1	x	x	x	n	n
Cc1cc(-n2c(C)c3c(C)nnc(C)c3c2C)ccc1N	n	n	n	n	-62
Cc1cccc(N(CC(=O)NCCSCc2ccc(Cl)cc2)S(C)(=O)=O)c1C	x	13µM	u	n	n
Cc1ccc(C)c(S(=O)(=O)NCCC(=O)N2CCCC(C(N)=O)C2)c1 (stereo not given)	n	x	x	n	-83
O=C(CCCn1c(=O)c2sccc2n(Cc2cccc(Cl)c2)c1=O)NCc1ccc2c(c1)OCO2	x	u	u	n	n
COc1ccc(-c2noc(CSc3nnc(Cc4ccccc4)n3-c3ccc(Cl)cc3)n2)cc1	14µM	4.1µM	u	n	n
Cc1cccc(N=C2c3cc([N+](=O)[O-])ccc3-c3c2cc([N+](=O)[O-])cc3[N+](=O)[O-])c1	7.08µM	n	u	u	n
CCOc1ccc(C(NC(=O)CC)c2c(O)ccc3ccccc23)cc1 (stereo not given)	n	x	x	n	n
O=C(Nc1ccc2c(c1)OCCO2)c1c(Cl)cccc1Cl	x	x	x	n	-85
COc1cccc(C(=O)NCC2Cc3cccc(-c4cccnc4)c3O2)c1 (stereo not given)	x	x	x	n	x
CCC1CN(Cc2cn[nH]c2-c2ccc(OC)cc2)Cc2cc(OC)ccc2O1 (stereo not given)	x	x	x	n	x
Cc1cccc2cc(CN(Cc3cccs3)C3(c4nnnn4C4CCCC4)CCCC3)c(=O)[nH]c12	n	u	n	n	-69.8
COc1ccc2[nH]c3c(c2c1)CCN1C(=O)C(CC(=O)NCCc2ccccn2)C[C@H](C(=O)N2CCCCC2)[C@@]31CCc1ccccc1 (stereo not given in full)	7.9µM	x	n	n	n
CC(C)=CCN1C(=O)[C@@]2(CC(C)=CC[C@@H](COc3ccccc3)O2)c2ccccc21	x	u	n	x	x
CC1(C(=O)Nc2cccc(C#N)c2)CCN1C(=O)Cc1ccc(-c2ccccc2)cc1 (stereo not given)	x	x	x	25.1µM	-61.3
COc1ccccc1C1=Nn2c(nc3sc(C(=O)Nc4ccccc4Cl)c(C)c3c2=O)SC1	x	n	n	n	u
C/C1=C\[C@@H](C)C/C=C/[C@H]2[C@@H]3O[C@]3(C)[C@@H](C)[C@H]3[C@H](Cc4c[nH]c5ccccc45)NC(=O)[C@]32C(=O)/C=C/C(=O)[C@@H]1O	n	x	x	32µM	x
CN(C)C=NC(=O)c1cc(C(=O)c2ccc(C(C)(C)C)cc2)c[nH]1	n	3.16µM	u	n	n
CCS(=O)(=O)c1ncc(Cl)c(C(=O)Nc2ccccc2)n1	x	u	u	u	-103
COc1cccc(NC(=O)C(Cc2ccccc2)N2Cc3ccccc3C2=O)c1 (stereo not given)	x	n	x	n	n
COC(=O)C1CCN(CC(=O)NC(=O)NC2CCCCC2)CC1	n	n	u	n	-97.9
SMILES	HCV inh	LASV entry inh	MARV entry inh	FMDV inh	HCMV inh
CC(=O)c1cccc(NC(=O)Nc2cccnc2)c1	n	n	n	n	-77
COc1cccc(-c2nn(C)c3sc(C(=O)N4CCN(c5cccc(C)c5)C(C)C4)cc23)c1 (stereo not given)	x	u	n	n	n
CC(C)c1ccc(NS(=O)(=O)c2ccc(N3C(=O)CCC3=O)cc2)cc1	n	n	u	n	n
Cc1ccc(-c2nn(-c3ccccc3)cc2CN(Cc2ccccc2)C(=O)c2ccco2)o1	10µM	u	u	28.2µM	-75.6
C=CC(=O)c1ccc(CCCCCC)cc1	x	u	n	x	x
Cc1ccc(-c2nnc(NC3CCCCC3)c3ccccc23)cc1S(=O)(=O)N1CCN(C)CC1	n	u	u	x	-73.5
